Test results published in PubChem BioAssay (NCATS).
Records with an inconclusive call do not appear. Values without a mark were called inactive. Active and inactive are the calls of the source. Calls follow the shape of the dose curve; as a rule, active = well fitted inhibition curve with a large enough effect; inconclusive = small, poorly fitted or top-dose-only effect; inactive = flat fitted curve, though single readings scatter.

Assay: qHTS of Trypanosoma Brucei Inhibitors: LOPAC Validation (AID 624147)
Settings: purified enzyme assay, luminescence, 45 min; series mostly up to 57.5 µM; activity change, negative = inhibition: at the top concentration
Excerpt: Members of the Trypanosomatidae family of parasitic protozoans cause a spectrum of diseases throughout the tropical and subtropical world. Sleeping sickness, caused by two subspecies of Trypanosoma brucei, is endemic to areas of sub-Saharan Africa, while Chagas' disease, a manifestation of Trypanosoma cruzi infection, is prevalent throughout Central and South America. In addition, many species of Leishmania are responsible for a range of cutaneous and visceral diseases, causing ulcers, destructive lesions and kalaazar, a lethal infection of the viscera. These diseases cause severe public health and economic burdens on populations that are often already caught in a tragic cycle of poverty, poor nutrition and disease. Collectively, parasites of the trypanosomatid family infect 30 million people worldwide (~500 million live in endemic areas), and account for ~130K deaths annually. Existing treatments have developed little in the past 50 years, and suffer from toxicity, poor efficacy and resistance; the goal of this project is to develop lead drugs that will be suitable for entry into pre-clinical trials.
Glycolysis in axenically cultured T. cruzi, representing the intracellular pathogenic stage, is also essential for these parasites. {Engel, 1987} This project aims to discover and optimize selective inhibitors of the glycolytic enzyme pyruvate kinase (PYK) from Trypanosoma brucei, the parasite that causes sleeping sickness. […] Trypanosomatid PYKs show significant differences from their human counterparts including only 47-50% sequence identity and different allosteric and activation properties.{Callens, 1992} To this end, a qHTS was done against the MLSMR to discover inhibitors.
NIH Molecular Libraries Probe Production Network [MLPCN]
NIH Chemical Genomics Center [NCGC]
PI Name: Malcolm Walkinshaw, University of Edinburgh
2 uL of TbPYK/substrate buffer (columns 1-3, 5-48) are dispensed into Greiner white solid bottom 1536-well assay plates; column 4 receives only TEA buffer as 0x TbPYK controls. Compounds are then transferred via Kalypsys pin tool equipped with 1536-pin array (10 nL slotted pins, V&P Scientific, San Diego, CA). Following addition of compound, 2 uL of ADP (130 uM final concentration, all columns) is added to initiate the reaction. The plates are then incubated at room temperature for 45 minutes. Kinase-Glo Plus reagent is added (3 uL) and plates incubated for 10 minutes, before being transferred to a ViewLux high-throughput CCD imager (PerkinElmer) wherein single end-point measurements of luminescence are acquired using a clear filter. All reagents are diluted in an assay buffer consisting of 50 mM TEA (pH 7.2), 100 mM KCl, 10 mM MgCl2, 0.05% BSA and 0.01% Tween-20.
All screening operations will be performed on a fully integrated robotic system (Kalypsys, San Diego, CA) containing one RX-130 and two RX-90 anthropomorphic robotic arms (Staeubli, Duncan, SC). Library plates will be screened starting from the lowest and proceeding to the highest concentration. Vehicle-only plates, with DMSO being pin-transferred to columns 5-48, will be inserted uniformly at the beginning and the end of each library in order to monitor and record any shifts in the background, which can be affected by reagent dispensers or loss in enzyme activity over time. Screening data will be corrected, normalized, and concentration-effect relationships will be derived by using publicly-available curve fitting algorithms developed in-house (http://ncgc.nih.gov/pub/openhts).
Potency is read from the fitted curve at half-maximal effect.

**Q.** Which “activity change, negative = inhibition” value does the source give for `CC(=O)SCC[N+](C)(C)C` here?
**A.** Its value is -14%.

**Q.** With `C#C[C@]1(O)CC[C@H]2[C@@H]3CCC4=Cc5oncc5CC4(C)[C@H]3CCC21C` (stereo not given in full) as the compound, how does the “activity change, negative = inhibition” value read?
**A.** Its value is -8.08%.

**Q.** With `Cc1ccccc1CNc1ncnc2c1ncn2C1OC(CO)C(O)C1O` (stereo not given) as the compound, how does the “activity change, negative = inhibition” value read?
**A.** The value was -3.37%.

**Q.** Which Potency does the source give for `Oc1cc(O)cc(/C=C/c2ccc(O)c(O)c2)c1` here?
**A.** Its Potency is 13.5 µM (active).

**Q.** For `C[C@@H](CN1CCC(Cc2ccccc2)CC1)[C@@H](O)c1ccc(O)cc1`, which “activity change, negative = inhibition” value is on record?
**A.** The value was -11.7%.

**Q.** For `CCCCCCCCCCCCCCCCCCNC(=O)OCC(COP(=O)([O-])OCC[n+]1ccsc1)OC` (stereo not given), which “activity change, negative = inhibition” value is on record?
**A.** Its value is -3.91%.

**Q.** Which “activity change, negative = inhibition” value does the source give for `NCCSSCCN` here?
**A.** Its value is -3.03%.

**Q.** With `NC(=O)C(=O)O` as the compound, how does the “activity change, negative = inhibition” value read?
**A.** The value was 5.9%.

**Q.** With `NC(CCCP(=O)(O)O)C(=O)O` (stereo not given) as the compound, how does the “activity change, negative = inhibition” value read?
**A.** The value was 3.55%.

**Q.** For `CN1CC(=O)N/C1=N/C(=O)Nc1cccc(Cl)c1`, which “activity change, negative = inhibition” value is on record?
**A.** Its value is -10.6%.

**Q.** For `CN1CCc2cc(O)c(O)cc2C(c2ccccc2)C1` (stereo not given), which “activity change, negative = inhibition” value is on record?
**A.** Its value is -8.59%.

**Q.** For `CCN(CC)c1ncnc2c1ncn2[C@@H]1O[C@H](COP(=O)(O)OP(=O)(O)C(Br)(Br)P(=O)(O)O)[C@@H](O)[C@H]1O`, which “activity change, negative = inhibition” value is on record?
**A.** Its value is -9.49%.

**Q.** Which “activity change, negative = inhibition” value does the source give for `Cc1nc2sccn2c(=O)c1CCN1CCC(=C(c2ccccc2)c2ccc(F)cc2)CC1` here?
**A.** The value was -7.5%.

**Q.** For `CC(C)NC[C@H](O)COc1cccc2[nH]ccc12`, which “activity change, negative = inhibition” value is on record?
**A.** Its value is -9%.

**Q.** Which “activity change, negative = inhibition” value does the source give for `CSc1nc(N)c2ncn([C@@H]3O[C@H](COP(=O)(O)OP(=O)(O)OP(=O)(O)O)[C@@H](O)[C@H]3O)c2n1` here?
**A.** The value was -8.36%.

**Q.** Which “activity change, negative = inhibition” value does the source give for `C=CC(=O)c1ccc(CCCCCC)cc1` here?
**A.** The value was -6.7%.

**Q.** With `CC(N)C(=O)OC(C)(C)Cc1ccc(Cl)cc1` (stereo not given) as the compound, how does the “activity change, negative = inhibition” value read?
**A.** The value was -3.94%.

**Q.** For `O=c1[nH]c2cc(C(F)(F)F)ccc2n1-c1cc(C(F)(F)F)ccc1O`, which “activity change, negative = inhibition” value is on record?
**A.** The value was 3.73%.

**Q.** Which “activity change, negative = inhibition” value does the source give for `CCCCCCCCCCCCCCCCCC(=O)NCC(COP(=O)([O-])OCC[N+](C)(C)C)OCC` (stereo not given) here?
**A.** The value was -5.22%.

**Q.** Which “activity change, negative = inhibition” value does the source give for `N#C/C(=C\c1ccc(O)c(O)c1)C(=O)c1ccc(O)c(O)c1` here?
**A.** Its value is -18.7%.

**Q.** Which “activity change, negative = inhibition” value does the source give for `CC(C)ON([C@@H](C(=O)NO)C(C)C)S(=O)(=O)c1ccc(-c2ccccc2)cc1` here?
**A.** Its value is -6.19%.

**Q.** With `NC(N)=NC(=O)c1nc(Cl)c(N2CCCCCC2)nc1N` as the compound, how does the “activity change, negative = inhibition” value read?
**A.** Its value is -2.72%.

**Q.** Which “activity change, negative = inhibition” value does the source give for `CCCCCCCCCCCCCCCC(=O)OC(CC(=O)O)C[N+](C)(C)C` (stereo not given) here?
**A.** The value was -6.4%.

**Q.** With `Ic1ccc(N2CCN(Cc3c[nH]c4ncccc34)CC2)cc1` as the compound, how does the “activity change, negative = inhibition” value read?
**A.** Its value is -9.03%.

**Q.** For `Nc1ncnc2c1ncn2[C@@H]1O[C@H](COP(=O)(O)OP(=O)(O)OP(=O)(O)OP(=O)(O)OC[C@@H]2O[C@H](n3cnc4c(N)ncnc43)[C@@H](O)[C@H]2O)[C@@H](O)[C@H]1O`, which “activity change, negative = inhibition” value is on record?
**A.** Its value is -24.6%.

**Q.** For `O=C(O)[C@@H]1C[C@@H](C(=O)O)N1`, which “activity change, negative = inhibition” value is on record?
**A.** The value was -2.82%.

**Q.** With `C[C@@H](NC(=O)/C(C#N)=C/c1ccc(O)c(O)c1)c1ccccc1` as the compound, how does the “activity change, negative = inhibition” value read?
**A.** Its value is -20.6%.

**Q.** Which “activity change, negative = inhibition” value does the source give for `CCOC(=O)C1=C(C)NC(C)=C(C(=O)OCC)C1c1c(F)c(F)c(F)c(F)c1F` here?
**A.** The value was -14.3%.

**Q.** For `NC[C@H]1O[C@@H](n2cnc3c(N)ncnc32)[C@H](O)[C@@H]1O`, which “activity change, negative = inhibition” value is on record?
**A.** The value was -5.25%.

**Q.** For `Nc1nc(Nc2ccccc2)nc2c1ncn2[C@@H]1O[C@H](CO)[C@@H](O)[C@H]1O`, which “activity change, negative = inhibition” value is on record?
**A.** Its value is -9.08%.

**Q.** For `CC(=O)/C=C1\C(=O)N(C)c2ccccc21`, which “activity change, negative = inhibition” value is on record?
**A.** The value was -22.2%.

**Q.** Which “activity change, negative = inhibition” value does the source give for `COc1ccc(NC(=O)/C=C/c2ccc(Cl)cc2)cc1` here?
**A.** The value was -15.2%.

**Q.** With `CCN1/C(=C/C(C)=O)Sc2ccc(OC)cc21` as the compound, how does the “activity change, negative = inhibition” value read?
**A.** The value was -3.27%.

**Q.** Which “activity change, negative = inhibition” value does the source give for `NCCCCCCCCCCN` here?
**A.** The value was -13.1%.

**Q.** For `O=C(O)CCCC[C@@H]1CCSS1`, which “activity change, negative = inhibition” value is on record?
**A.** The value was -11.1%.

**Q.** Which “activity change, negative = inhibition” value does the source give for `CC(C)(C=O)Cc1cc(C(C)(C)C)c(O)c(C(C)(C)C)c1` here?
**A.** The value was -6.16%.

**Q.** For `Clc1ccc(N2CCN(Cc3cc4ccccn4n3)CC2)cc1`, which “activity change, negative = inhibition” value is on record?
**A.** Its value is 2.12%.

**Q.** Which “activity change, negative = inhibition” value does the source give for `COc1cc(C(O)CO)ccc1OS(=O)(=O)O` (stereo not given) here?
**A.** Its value is -9.69%.

**Q.** With `C=C[C@@H]1CN2CC[C@@H]1C[C@H]2[C@H](O)c1ccnc2ccc(OC)cc12` as the compound, how does the “activity change, negative = inhibition” value read?
**A.** Its value is -3.88%.

**Q.** Which “activity change, negative = inhibition” value does the source give for `Nc1nc(Cl)nc2c1ncn2[C@@H]1O[C@H](CO)[C@@H](O)[C@H]1O` here?
**A.** The value was -11.8%.
